The values below come from the supplement of paper PMC12350171.

What all share (details): 20 µM
Assay [1] concerns Haemophilus parainfluenzae. The assay can be described thus: growth AUC normalised to DMSO control (fraction of control); higher = less growth inhibition, active = hit call of the paper. A digest of the protocol:
(§1)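 Hemin and NAD were added to the medium for Haemophilus parainfluenzae. All pathogens, after two anaerobic passages, were inoculated at a starting OD578 of 0.01 into pre-reduced mGAM plates with 20 μM compound and 1% DMSO under breathable seals, and OD578 was read hourly for 24 h in three biological replicates. AUC of each growth curve was obtained with the trapezoidal rule up to the exponential-to-stationary transition and normalised to DMSO controls from the same plate.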

The test system of assay [2] is Salmonella enterica typhimurium. The assay is described as above. The essentials:
as §1

The subject of a further assay is Shigella flexneri. The assay is described as above. The essentials:
as §1

In a further assay the test system is Vibrio cholerae. The assay is described as above. A digest of the protocol:
as §1

In assay [3] the test system is Yersinia pseudotuberculosis. The description is as above. The essentials:
as §1

Another assay has as its system P. vulgatus RND KO. Briefly: growth AUC normalised to DMSO control (median) (fraction of control); higher = less growth inhibition, active = hit call of the paper. The essentials: (§2)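 Strains were passaged twice overnight without oxygen, then grown in mGAM in 96-well plates with each approved-drug library compound at 20 μM and 1% DMSO, starting at OD578 0.01. OD578 was read hourly for 24 h inside an anaerobic incubator. Curves were truncated at entry into stationary phase, and the trapezoidal-rule area under the curve was normalised to same-plate vehicle wells. The value is the median across three biological replicates.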

A further assay has as its system P. vulgatus WT. Described as above. A digest of the protocol:
as §2

The test system of assay [4] is S. enterica typhimurium WT. Described as above. A digest of the protocol:
as §2

Assay [5] concerns S. enterica typhimurium tolC KO. The assay is described as above. The essentials: as §2

Counter-ions that a name gives are not always drawn. Values without a mark were called inactive.
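For growth AUC normalised to DMSO control (median) in this document: active when median AUC fell below 0.1.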

Turning to `C[C@H](N)[C@H](O)c1ccc(O)c(O)c1` [Levonordefrin], the “growth AUC normalised to DMSO control” value in assay [1] was 1.04; in assay [2], 1.01; with Shigella flexneri, 1; in the assay with Vibrio cholerae, 1; in assay [3], 1.03; in the assay on P. vulgatus RND KO it was 1.01. In addition, the “growth AUC normalised to DMSO control” value was 1.03 in the assay on P. vulgatus WT, 0.99 in assay [4] and 1 in assay [5].

Turning to `COc1ccc(C(=O)N2CCCC2=O)cc1` [Aniracetam], the “growth AUC normalised to DMSO control” value in [1] is 0.993; in [2], 1; in the assay on Shigella flexneri it was 0.998; in the assay with Vibrio cholerae, 1.01; in assay [3], 0.972; in the assay with P. vulgatus RND KO, 0.996. The “growth AUC normalised to DMSO control” value was 1.01 in the assay on P. vulgatus WT, 0.995 in assay [4] and 0.997 in assay [5].

Regarding `COc1ccc(CN2CCNCC2)c(OC)c1OC` [Trimetazidine dihydrochloride], the “growth AUC normalised to DMSO control” value in assay [1] is 1.02; in assay [2] it was 0.989; in the assay on Shigella flexneri, 1.03; in the assay on Vibrio cholerae, 1.02; in assay [3], 1.01; in the assay with P. vulgatus RND KO, 1.01. For the same compound, the “growth AUC normalised to DMSO control” value is 1.01 in the assay on P. vulgatus WT, 0.997 in assay [4] and 0.994 in [5].

Turning to `CN1[C@@H]2CC[C@H]1C[C@@H](OC1c3ccccc3CCc3ccccc31)C2` [Deptropine citrate], the “growth AUC normalised to DMSO control” value in assay [1] is 0.95; in [2] it was 0.993; with Shigella flexneri, 0.971; in the assay on Vibrio cholerae, 0.926; in assay [3] it was 0.965; with P. vulgatus RND KO it was 0.941. Also, the figures for the “growth AUC normalised to DMSO control” value (in the assay with P. vulgatus WT; in assay [4]; in assay [5]) were 0.945, 0.994 and 0.942, respectively.

Regarding `C[N+]1(C)[C@@H]2CC[C@H]1C[C@@H](OC(=O)C(CO)c1ccccc1)C2` (some centres not stated) [Methylatropine nitrate], the “growth AUC normalised to DMSO control” value in [1] was 1.05; in assay [2], 1.01; in the assay with Shigella flexneri, 1.03; in the assay on Vibrio cholerae it was 1.02; in [3], 1; in the assay on P. vulgatus RND KO it was 1.02. Also, the “growth AUC normalised to DMSO control” value in the assay with P. vulgatus WT is 1.04; in assay [4], 0.999; in assay [5], 1.02.

For the compound `CCC(=O)O[C@H]1CC[C@H]2[C@@H]3CCC4=CC(=O)CC[C@]4(C)[C@H]3CC[C@]12C` [Testosterone propionate], the “growth AUC normalised to DMSO control” value is 1.06 in assay [1]; 1.02 in assay [2]; 1.03 in the assay with Shigella flexneri; 1.04 in the assay with Vibrio cholerae; 0.989 in [3]; 1 in the assay with P. vulgatus RND KO. Moreover, the results for the “growth AUC normalised to DMSO control” value (in the assay on P. vulgatus WT; in [4]; in [5]) were 1.01, 1.02 and 0.911, respectively.

In the case of `COc1cc2c(c(OC)c1OC)-c1ccc(OC)c(=O)cc1[C@@H](NC(C)=O)CC2` [Colchicine], the “growth AUC normalised to DMSO control” value in assay [1] is 0.981; in [2], 0.988; with Shigella flexneri it was 0.964; in the assay with Vibrio cholerae it was 0.98; in assay [3], 0.977; with P. vulgatus RND KO it was 0.988. The entries for the “growth AUC normalised to DMSO control” value (in the assay on P. vulgatus WT; in assay [4]; in assay [5]) were 0.986, 1 and 1.01, respectively.

As to `CC(=O)O[C@H]1CC[C@@]2(C)C(=CC[C@@H]3[C@@H]2CC[C@]2(C)C(=O)CC[C@@H]32)C1` [Dehydroisoandosterone 3-acetate], the “growth AUC normalised to DMSO control” value in assay [1] was 0.989; in assay [2], 0.995; in the assay on Shigella flexneri it was 0.966; in the assay with Vibrio cholerae, 0.988; in assay [3] it was 1; in the assay with P. vulgatus RND KO, 0.976. Moreover, the “growth AUC normalised to DMSO control” value is 0.952 in the assay on P. vulgatus WT, 0.991 in assay [4] and 0.903 in [5].

Consider `CC(C)(N)Cc1ccccc1` [Phentermine hydrochloride], for which the “growth AUC normalised to DMSO control” value is 1.02 in [1]; 1.02 in assay [2]; 1.03 in the assay on Shigella flexneri; 1.04 with Vibrio cholerae; 1.01 in assay [3]; 0.0617 (active) in the assay on P. vulgatus RND KO. Further, the “growth AUC normalised to DMSO control” value was 0.458 in the assay on P. vulgatus WT, 0.992 in [4] and 0.996 in assay [5].

On to `CC(C)C[C@H]1C(=O)N2CCC[C@H]2[C@]2(O)O[C@](NC(=O)[C@@H]3C=C4c5cccc6[nH]c(Br)c(c56)C[C@H]4N(C)C3)(C(C)C)C(=O)N12` [Bromocryptine mesylate], for which the “growth AUC normalised to DMSO control” value in assay [1] was 1; in assay [2], 1; in the assay with Shigella flexneri, 0.996; in the assay with Vibrio cholerae, 0.996; in assay [3] it was 1.03; with P. vulgatus RND KO it was 1.01. In addition, the “growth AUC normalised to DMSO control” value with P. vulgatus WT was 1.03; in assay [4], 1.02; in [5], 0.994.

On to `CN(C)C(=O)Oc1ccc[n+](C)c1` [Pyridostigmine iodide], for which the “growth AUC normalised to DMSO control” value was 0.994 in assay [1]; 1 in assay [2]; 1.03 in the assay on Shigella flexneri; 1.02 in the assay on Vibrio cholerae; 0.992 in assay [3]; 1 in the assay with P. vulgatus RND KO. Besides, the “growth AUC normalised to DMSO control” value is 1.03 with P. vulgatus WT, 1.01 in assay [4] and 0.991 in assay [5].

As to `CCC1(C2=NCCN2)Cc2ccccc2O1` (configuration not stated) [Efaroxan hydrochloride], the “growth AUC normalised to DMSO control” value is 1.02 in the assay on P. vulgatus RND KO, 1.03 with P. vulgatus WT, 0.997 in assay [4] and 0.999 in assay [5].

Consider `C#C[C@]1(O)C=C[C@H]2[C@@H]3CCC4=CC(=O)CC[C@@H]4[C@H]3CC[C@@]21CC` [Gestodene], for which the “growth AUC normalised to DMSO control” value with P. vulgatus RND KO was 0.978; in the assay with P. vulgatus WT, 0.978; in [4] it was 0.997; in [5] it was 0.995.
